Experiment [1] has as its system Plasmodium falciparum Sir2 (PF13_0152, Sir2A). Description: pfSir2 binders on small-molecule microarrays, primary screen, biochemical, small-molecule microarray, 635 nm fluorescence (AID 1098).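 Note: score merges spot fluorescence intensity with its signal-to-noise ratio.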 The settings on record: small-molecule microarray binding, fluorescence 635 nm; higher = more signal.
Experiment [2] can be described thus: small-molecule microarray binders of probe aDKK1, primary screen, biochemical, biotinylated probe, 635/667 nm fluorescence (AID 1099).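 Note: score merges 667nm spot fluorescence with signal to noise across triplicate slides; reference of the scale not given here.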 The settings on record: higher = more signal.
Experiment [3] in a line: small-molecule microarray binders of probe aCHRDL2, primary screen, biochemical, biotinylated probe, 635/667 nm fluorescence (AID 1100). The conditions noted are these: higher = more signal.
Experiment [4] can be described thus: splicing luciferase reporter signal modulators, primary screen, spliceosome inhibition project, cell-based, HEK293, splice +/- reporter (AID 1101).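 Note: HEK293 cells carrying a splicing-competent luciferase reporter gene; test concentration not given here.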 The conditions noted are these: luminescence, 24 h, higher = more signal, called active from +8 up or from −8 down. In general terms: In a reporter assay the amount or activity of a reporter protein is the signal.
The target of experiment [5] is Fibroblast growth factor 10 (Homo sapiens) (UniProt O15520). Description: FGF10 binders on small-molecule microarrays, primary screen, biochemical, small-molecule microarray, 635 nm fluorescence (AID 1102). The settings on record: FGF10 binding, fluorescence 635 nm, higher = more signal.
Experiment [6] deals with glycogen synthase kinase-3 (GSK3A per assay name; protocol says GSK3B). Description: GSK3 binders on small-molecule microarrays, primary screen, biochemical, small-molecule microarray, 635 nm fluorescence, GSK3A (AID 1103). Note: the record names both GSK3A and GSK3B. The settings on record: small-molecule microarray binding, fluorescence 635 nm; higher = more signal.
The target of experiment [7] is Epidermal growth factor receptor (Homo sapiens) (UniProt P00533). Description: EGFR binders on small-molecule microarrays, primary screen, biochemical, small-molecule microarray, 635 nm fluorescence (AID 1104).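 Note: score merges 667 nm emission intensity with spot signal to noise over triplicate slides.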 The settings on record: EGFR binding, higher = more signal.
For experiment [8], the target named is Follistatin-related protein 3 (Homo sapiens) (UniProt O95633). Description: FSTL3 binders on small-molecule microarrays, primary screen, biochemical, small-molecule microarray, 635 nm fluorescence (AID 1105).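 Note: score merges emission near 667 nm and signal to noise per printed spot across three slides.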 The conditions noted are these: FSTL3 binding, higher = more signal.
The target of experiment [9] is Dickkopf-related protein 1 (Homo sapiens) (UniProt O94907). Description: DKK1 binders on small-molecule microarrays, primary screen, biochemical, small-molecule microarray, 635 nm fluorescence scan (AID 1106).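 Note: score merges emission near 667 nm with signal to noise over three replicate slides.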 The settings on record: DKK1 binding, higher = more signal.
The subject of experiment [10] is Inhibin beta A chain (activin A). Description: INHBA (activin A) binders on microarrays, primary screen, biochemical, small-molecule microarray, 635 nm fluorescence scan (AID 1107).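 Note: mouse activin A protein probed at 4.33 µg/mL on printed slides; score merges bound-protein fluorescence near 667 nm with spot signal-to-noise.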 The conditions noted are these: small-molecule microarray binding, higher = more signal.

Structures are written as SMILES. Calls of active or inactive are those of the source.

Sequence of Epidermal growth factor receptor (Homo sapiens) (P00533 whole entry, looked up): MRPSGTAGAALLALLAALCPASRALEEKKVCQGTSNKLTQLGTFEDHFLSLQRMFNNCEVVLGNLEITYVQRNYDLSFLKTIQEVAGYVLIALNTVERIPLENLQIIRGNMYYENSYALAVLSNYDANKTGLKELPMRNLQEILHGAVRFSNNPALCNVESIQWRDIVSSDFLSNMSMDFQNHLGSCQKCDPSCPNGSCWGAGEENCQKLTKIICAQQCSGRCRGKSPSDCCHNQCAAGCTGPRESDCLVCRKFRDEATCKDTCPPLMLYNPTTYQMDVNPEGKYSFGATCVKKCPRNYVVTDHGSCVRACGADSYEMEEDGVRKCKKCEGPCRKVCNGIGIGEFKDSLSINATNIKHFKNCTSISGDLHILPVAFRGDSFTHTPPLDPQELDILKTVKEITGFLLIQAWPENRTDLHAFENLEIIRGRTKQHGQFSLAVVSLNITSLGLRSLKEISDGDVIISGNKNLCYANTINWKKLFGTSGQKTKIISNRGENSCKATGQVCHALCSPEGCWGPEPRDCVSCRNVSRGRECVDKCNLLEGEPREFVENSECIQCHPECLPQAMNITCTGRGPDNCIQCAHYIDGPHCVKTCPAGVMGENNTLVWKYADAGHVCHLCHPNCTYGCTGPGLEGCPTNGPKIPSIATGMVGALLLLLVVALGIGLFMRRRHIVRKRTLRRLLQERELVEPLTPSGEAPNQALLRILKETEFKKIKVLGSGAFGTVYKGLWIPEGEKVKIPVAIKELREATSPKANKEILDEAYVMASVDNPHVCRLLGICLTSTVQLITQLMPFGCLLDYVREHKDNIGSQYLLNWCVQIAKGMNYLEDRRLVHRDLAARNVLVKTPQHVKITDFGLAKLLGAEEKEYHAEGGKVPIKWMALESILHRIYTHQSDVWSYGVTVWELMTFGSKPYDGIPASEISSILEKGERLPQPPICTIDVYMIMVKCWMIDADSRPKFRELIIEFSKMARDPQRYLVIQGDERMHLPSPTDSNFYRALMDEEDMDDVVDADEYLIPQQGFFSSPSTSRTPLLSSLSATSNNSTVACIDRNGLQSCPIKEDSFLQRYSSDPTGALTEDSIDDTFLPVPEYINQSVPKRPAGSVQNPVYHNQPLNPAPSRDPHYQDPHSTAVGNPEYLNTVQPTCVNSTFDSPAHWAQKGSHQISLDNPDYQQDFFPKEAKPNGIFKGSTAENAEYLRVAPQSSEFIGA
Sequence of Dickkopf-related protein 1 (Homo sapiens) (O94907 whole entry, looked up): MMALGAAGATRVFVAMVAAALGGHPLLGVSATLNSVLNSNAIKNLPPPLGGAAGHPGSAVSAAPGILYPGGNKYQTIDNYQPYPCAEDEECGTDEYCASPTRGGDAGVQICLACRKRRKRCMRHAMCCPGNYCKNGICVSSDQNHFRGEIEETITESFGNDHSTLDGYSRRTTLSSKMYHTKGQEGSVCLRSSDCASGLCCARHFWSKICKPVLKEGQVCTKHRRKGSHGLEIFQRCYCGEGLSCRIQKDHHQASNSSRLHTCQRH
Sequence of Follistatin-related protein 3 (Homo sapiens) (O95633 whole entry, looked up): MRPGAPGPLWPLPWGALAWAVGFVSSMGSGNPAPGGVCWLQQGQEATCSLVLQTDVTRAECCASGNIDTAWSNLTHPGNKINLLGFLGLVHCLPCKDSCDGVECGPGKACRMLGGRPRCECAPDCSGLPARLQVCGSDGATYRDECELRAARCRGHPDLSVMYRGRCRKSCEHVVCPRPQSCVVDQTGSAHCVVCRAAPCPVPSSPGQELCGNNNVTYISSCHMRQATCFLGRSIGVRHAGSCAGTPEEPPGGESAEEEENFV
Sequence of Fibroblast growth factor 10 (Homo sapiens) (O15520 whole entry, looked up): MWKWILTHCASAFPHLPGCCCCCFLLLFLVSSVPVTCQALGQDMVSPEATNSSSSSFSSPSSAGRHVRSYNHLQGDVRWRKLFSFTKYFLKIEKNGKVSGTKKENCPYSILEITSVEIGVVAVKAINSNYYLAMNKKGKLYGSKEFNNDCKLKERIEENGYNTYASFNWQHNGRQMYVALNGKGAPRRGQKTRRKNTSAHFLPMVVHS

With `COc1ccc([Si](C)(C)[C@@H]2[C@@H](CCO)O[C@]3(C(=O)N(Cc4ccc(N(C=O)c5ccccc5)cc4)c4ccccc43)[C@H]2C)cc1`, the composite z-score in [1] is 0.724; in experiment [2] it was 0.116; in [3], 0.605; in [5], 0.224; in experiment [6], -0.157; in experiment [7], -0.049. For the same molecule, the composite z-score was 0.218 in [8], -0.013 in experiment [9] and 1.1 in experiment [10]. The z-score in experiment [4] was -1.38 (inactive).

Consider `C=CC1(C(=O)OC)CC=C(C(=O)OC)CC1` (stereo not given), for which the composite z-score was 0.0006 in experiment [1]; -0.259 in [2]; -0.425 in experiment [3]; 0.916 in experiment [5]; 1.15 in [6]; 0.478 in experiment [7]. Besides, the composite z-score in experiment [8] is 0.791; in experiment [9], 0.908; in experiment [10] it was -0.115. In addition, the z-score in experiment [4] was -1.38 (inactive).

As for `CC(C)CNC(=O)[C@@]1(Cc2ccccc2I)c2ccccc2C(=O)N(C2CCCCC2)[C@H]1c1ccc(CO)cc1`, the composite z-score in experiment [1] is 1.53; in experiment [2] it was 0.778; in [3] it was 1.02; in [5] it was 0.51; in experiment [6] it was -0.218; in experiment [7], -0.272. The composite z-score is 0.248 in experiment [8], -0.271 in [9] and 0.504 in experiment [10]. The z-score in experiment [4] was 1.14 (inactive).

`COCCCNC(=O)[C@]1(CCC(=O)OC(C)(C)C)N=C(c2ccc(OCCCO)cc2)O[C@@H]1c1ccccc1CN=[N+]=[N-]`: the composite z-score in experiment [1] is 1.42; in [2], 0.639; in experiment [3], 0.608; in [5], 1.41; in experiment [6], 1.3; in experiment [7], -0.504. The results for the composite z-score in [8], in experiment [9] and in [10] were 0.35, -0.299 and 0.733, respectively. Moreover, the z-score in experiment [4] is 0.378 (inactive).

As to `[N-]=[N+]=NCc1ccccc1C[C@]1(C(=O)N2CCCCC2)N=C(c2ccc(OCCCO)cc2)O[C@H]1c1ccccc1N=[N+]=[N-]`, the composite z-score in experiment [1] is 0.711; in experiment [2], 1.1; in experiment [3], 1.19; in experiment [5] it was 0.55; in experiment [6] it was 0.998; in experiment [7], 0.26. Besides, the figures for the composite z-score in [8], in experiment [9] and in experiment [10] were 0.308, -0.5 and 1.36, respectively. Also, the z-score in experiment [4] is -1.01 (inactive).

As to `O=C(NCCO)C1=C[C@H](Oc2ccccc2I)[C@@H](O)[C@H](N(Cc2ccco2)C(=O)Cc2ccccc2)C1`, the composite z-score in experiment [1] was -0.012; in experiment [2], -0.223; in experiment [3], -0.453; in experiment [5], 0.556; in [6], 0.349; in [7], 0.508. Besides, the composite z-score in [8] came out at 0.468; in experiment [9], 0.431; in [10], 0.497. Further, the z-score in experiment [4] is -0.0906 (inactive).

As for `COCCOC(=O)N1C(=O)[C@@]2(c3cc(C#CCC(C(=O)OC)C(=O)OC)ccc31)[C@H](c1ccccc1OCCO)N1[C@H](c3ccccc3)[C@H](c3ccccc3)OC(=O)[C@H]1[C@@H]2C(=O)N1CCN(c2ncccn2)CC1`, the composite z-score in [1] turned out to be 0.875; in [2], 0.231; in [3], 0.237; in experiment [5], 1.08; in experiment [6], 1.32; in [7] it was 0.94. Further, the composite z-score in experiment [8] is 1.45; in [9], 0.853; in experiment [10], 1.14. Also, in experiment [4], the z-score is -0.397 (inactive).

For `COCCOC(=O)N1C(=O)[C@@]2(c3cc(C#Cc4ccc(OC)cc4)ccc31)[C@H](c1ccc(O)cc1)N1[C@H](c3ccccc3)[C@H](c3ccccc3)OC(=O)[C@H]1[C@@H]2C(=O)N1CCc2cc(OC)c(OC)cc2C1`, the composite z-score was 0.888 in [1]; 0.267 in experiment [2]; -0.0098 in experiment [3]; 0.636 in [5]; 1.2 in experiment [6]; 0.386 in experiment [7]. Besides, the composite z-score in experiment [8] was 0.914; in experiment [9] it was 0.75; in experiment [10], -0.0186. Moreover, the z-score in experiment [4] was -1.34 (inactive).

As to `C#C[C@H](O[Si](C#Cc1ccc(Oc2ccccc2)cc1)(C(C)C)C(C)C)c1ccccc1`, the composite z-score in [1] was 1.39; in [2] it was 0.629; in experiment [3] it was 0.0024; in experiment [5], 0.406; in experiment [6], 0.639; in [7] it was 0.144. Also, the composite z-score in experiment [8] was 0.563; in [9], -0.0522; in experiment [10], -0.0811. In experiment [4], the z-score was -0.855 (inactive).

With `C=CCOC(=O)[C@H]1[C@@H]2C(=O)O[C@@H](c3ccccc3)[C@@H](c3ccccc3)N2[C@@H](c2ccc(OCCOC(=O)[C@@H]3C[C@@H]4C(=O)N[C@@H](CCCCNC(C)=O)C(=O)N4[C@@H]3c3ccc(O)cc3)cc2)[C@]12C(=O)Nc1ccccc12`, the composite z-score in experiment [1] is 1.65; in experiment [2], -0.208; in [3], -0.187; in [5], 0.768; in [6] it was 1.3; in [7] it was 0.673. For the same molecule, the composite z-score in [8] worked out at 1.28; in experiment [9], 0.783; in experiment [10], 0.152. In addition, the z-score in [4] was -0.0104 (inactive).

`CC(=O)n1cc(C(O)C2C=CC3C(=O)N(c4ccccc4)C(=O)C3N2Nc2ccc([N+](=O)[O-])cc2)c2ccccc21` (stereo not given): the composite z-score in experiment [1] was 0.894; in [2], 0.929; in experiment [3], 1.38; in [5], -0.0673; in experiment [6], 1.28; in [7], -0.142. Moreover, the composite z-score in [8] is 0.38; in experiment [9], -0.113; in experiment [10], 0.783. Moreover, the z-score in experiment [4] is 0.138 (inactive).

`COc1cc(NN2C(C(O)c3ccco3)C=CC3C(=O)N(c4ccccc4)C(=O)C32)cc(OC)c1OC` (stereo not given): the composite z-score in experiment [1] is 1.69; in experiment [2] it was 0.157; in experiment [3] it was 0.485; in experiment [5], -0.0151; in [6] it was -0.0659; in experiment [7], -0.395. Also, the composite z-score in experiment [8] is 0.373; in experiment [9], -0.21; in [10], 0.914. In addition, the z-score in experiment [4] is 0.523 (inactive).

Consider `Cc1nc2cc(Br)ccc2c(=O)o1`, for which the composite z-score in experiment [1] was -0.319; in experiment [2], -0.0717; in [3], -0.267; in [5] it was 0.543; in [6], 0.778; in experiment [7] it was 0.427. Besides, the composite z-score in experiment [8] was found to be 0.846; in experiment [9], 0.436; in experiment [10], 0.435. For the same molecule, the z-score in experiment [4] was 0.502 (inactive).

These data come from PubChem BioAssay.
